A short description of assay [1]: A CellTox Green Cytotoxicity Assay to monitor cytotoxicity in HepG2 cells - 8 hour (AID 1224890). Also: nearly all actives have a fitted effect of over 45% in size. Summed up: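 HepG2 cells were seeded together with the CellTox Green dye at 600 cells/well, left 5 h at 37 C/5% CO2, then given compounds in DMSO. Fluorescence from dye bound to dead-cell DNA was read repeatedly over 40 h of treatment at 37 C.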
The nature of assay [2]: qHTS assay to identify small molecule antagonists of the estrogen receptor alpha (ER-alpha) signaling pathway using the BG1 cell line in the presence of 0.1 nM 17-beta-estradiol - cell viability counter screen (AID 1259241). Also: nearly all actives have a fitted effect of over 40% in size. In outline:
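CellTiter-Fluor read (30 min, 37C) on ER-alpha/ERE-luc VM7Luc4E2 cells; 22 hr compound treatment; agonist 0.1 nM E2 final; same-well multiplex.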
For orientation: qHTS replaces the single test concentration by a dilution series.

Assay [3] can be described thus: qHTS assay to identify small molecule antagonists of the androgen receptor (AR) signaling pathway using the MDA cell line in the presence of 0.5 nM R1881 - cell viability counter screen (AID 1259242). Also: nearly all actives have a fitted effect of over 45% in size. Summed up:
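MDA-kb2 cells (human breast carcinoma, stably carrying MMTV-luciferase reporter) were exposed to compounds with 0.5 nM R1881 (final) for 16 hr at 37C, 0% CO2; viability then read as live-cell protease fluorescence (CellTiter-Fluor, 30 min) in the same wells.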

Assay [4] addresses Androgen receptor (Homo sapiens) (UniProt P10275). In words: qHTS assay to identify small molecule antagonists of the androgen receptor (AR) signaling pathway using the MDA cell line in the presence of 0.5 nM R1881 (AID 1259243). Also: nearly all actives have a fitted effect of over 50% in size. In outline: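 MDA-kb2 human breast carcinoma cells carrying an MMTV-luciferase reporter (AR- and GR-responsive) were plated, rested 5 hr at 37C, dosed with compounds, then stimulated with 0.5 nM R1881 (final) for 16 hr; luminescence was read after ONE-Glo.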

Assay [5] has as its target Estrogen receptor (Homo sapiens) (UniProt P03372). The experiment in a line: qHTS assay to identify small molecule antagonists of the estrogen receptor alpha (ER-alpha) signaling pathway using the BG1 cell line in the presence of 0.1 nM 17-beta-estradiol (AID 1259244). Also: nearly all actives have a fitted effect of over 50% in size. In outline: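 VM7Luc4E2 cells (endogenous full-length ER-alpha, stable 4xERE-luciferase) were grown 5 days in phenol red-free medium with charcoal-stripped FBS, then exposed 22 h at 37C to compounds plus 0.1 nM (final) 17beta-estradiol; ONE-Glo luminescence read-out.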

The nature of assay [6]: qHTS assay to identify small molecule HDAC inhibitors (AID 1259364). Also: nearly all actives have a fitted effect of over 45% in size. Also: potency is read from the fitted curve at half-maximal effect. Summed up:
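Wild-type HCT-116 cells were plated overnight, exposed to compounds for 2 h at 37 °C, then given HDAC-Glo class I/II luminogenic reagent for 30 min at room temperature before luminescence was read.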

Assay [7] in a line: qHTS assay to identify small molecule HDAC inhibitors - cell viability counter screen (AID 1259365). Also: series mostly up to about 92 µM; nearly all actives have a fitted effect of over 50% in size. Summed up: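 To flag cytotoxic hits, 1,500 wild-type HCT-116 cells per well, plated the day before, receive test compounds for 2hr at 37 C before CellTiter-Glo reagent and a luminescence read.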
Assay [8] is described as follows: qHTS assay to identify small molecule agonists of the sonic hedgehog signaling (Shh) pathway - cell viability counter screen (AID 1259366). Also: nearly all actives have a fitted effect of over 50% in size. Also: potency is read from the fitted curve at half-maximal effect. Summed up: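 Fluorescence from CellTiter-Fluor reports live cells in this counter screen. NIH/3T3-derived Gli1-Luc reporter cells receive test compounds for 24hr at 37C; reagent goes in at 23hr.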
The nature of assay [9]: qHTS assay to identify small molecule antagonists of the sonic hedgehog signaling (Shh) pathway - cell viability counter screen (AID 1259367). Also: nearly all actives have a fitted effect of over 55% in size. Also: potency is read from the fitted curve at half-maximal effect. Summed up: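 NIH/3T3-derived Gli1-Luc reporter cells (2,000 per well) rested 4 hr at 37 C, then received DMSO compounds plus conditioned medium. After 23 hr of treatment, CellTiter-Fluor was added for 1 hr at 37C and fluorescence read.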

Assay [10] in a line: qHTS assay to identify small molecule phospholipidosis (PLD) inducers (AID 1259344; active = well fitted curve in the direction sought with a large enough effect; an effect the other way counts as inactive or inconclusive). In outline: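 HepG2 cells on collagen I, attached 4 h at 37 C, were co-treated with compound and LipidTOX Red dye for 24 h at 37 C, then fixed with paraformaldehyde plus Hoechst 33342 and imaged by high-content microscopy for phospholipid accumulation.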

Several values for one entry are separate records, joined by “and”; a condition that tells them apart may be missing. Identical values can stand only once. Inconclusive results are not listed. Some compounds were tested as several samples or in several runs, with calls that do not always agree. Activity calls are given as the source filed them. Unless noted, calls follow the shape of the dose curve; as a rule, active = well fitted curve in the direction sought with a large enough effect in the repeat runs; inconclusive = weak or mixed curves; inactive = no such curve, though single readings can be large; an effect the other way counts as inactive or inconclusive.

Estrogen receptor (Homo sapiens), sequence (P03372 whole entry, looked up): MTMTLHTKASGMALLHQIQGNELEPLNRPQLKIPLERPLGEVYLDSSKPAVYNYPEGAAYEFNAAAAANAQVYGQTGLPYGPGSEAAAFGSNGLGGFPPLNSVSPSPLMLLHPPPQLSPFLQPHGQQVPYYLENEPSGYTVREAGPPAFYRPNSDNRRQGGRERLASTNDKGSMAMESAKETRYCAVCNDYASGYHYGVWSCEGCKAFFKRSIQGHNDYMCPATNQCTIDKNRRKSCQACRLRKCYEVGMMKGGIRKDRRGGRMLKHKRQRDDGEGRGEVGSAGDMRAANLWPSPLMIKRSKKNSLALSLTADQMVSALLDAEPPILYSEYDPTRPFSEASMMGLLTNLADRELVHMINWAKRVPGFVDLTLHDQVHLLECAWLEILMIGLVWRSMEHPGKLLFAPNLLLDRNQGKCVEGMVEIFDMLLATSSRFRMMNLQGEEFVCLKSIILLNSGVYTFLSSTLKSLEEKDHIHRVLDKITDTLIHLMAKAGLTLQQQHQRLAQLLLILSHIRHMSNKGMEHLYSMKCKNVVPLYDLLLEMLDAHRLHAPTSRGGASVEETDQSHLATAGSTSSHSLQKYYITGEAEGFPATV
Androgen receptor (Homo sapiens), sequence (P10275 whole entry, looked up): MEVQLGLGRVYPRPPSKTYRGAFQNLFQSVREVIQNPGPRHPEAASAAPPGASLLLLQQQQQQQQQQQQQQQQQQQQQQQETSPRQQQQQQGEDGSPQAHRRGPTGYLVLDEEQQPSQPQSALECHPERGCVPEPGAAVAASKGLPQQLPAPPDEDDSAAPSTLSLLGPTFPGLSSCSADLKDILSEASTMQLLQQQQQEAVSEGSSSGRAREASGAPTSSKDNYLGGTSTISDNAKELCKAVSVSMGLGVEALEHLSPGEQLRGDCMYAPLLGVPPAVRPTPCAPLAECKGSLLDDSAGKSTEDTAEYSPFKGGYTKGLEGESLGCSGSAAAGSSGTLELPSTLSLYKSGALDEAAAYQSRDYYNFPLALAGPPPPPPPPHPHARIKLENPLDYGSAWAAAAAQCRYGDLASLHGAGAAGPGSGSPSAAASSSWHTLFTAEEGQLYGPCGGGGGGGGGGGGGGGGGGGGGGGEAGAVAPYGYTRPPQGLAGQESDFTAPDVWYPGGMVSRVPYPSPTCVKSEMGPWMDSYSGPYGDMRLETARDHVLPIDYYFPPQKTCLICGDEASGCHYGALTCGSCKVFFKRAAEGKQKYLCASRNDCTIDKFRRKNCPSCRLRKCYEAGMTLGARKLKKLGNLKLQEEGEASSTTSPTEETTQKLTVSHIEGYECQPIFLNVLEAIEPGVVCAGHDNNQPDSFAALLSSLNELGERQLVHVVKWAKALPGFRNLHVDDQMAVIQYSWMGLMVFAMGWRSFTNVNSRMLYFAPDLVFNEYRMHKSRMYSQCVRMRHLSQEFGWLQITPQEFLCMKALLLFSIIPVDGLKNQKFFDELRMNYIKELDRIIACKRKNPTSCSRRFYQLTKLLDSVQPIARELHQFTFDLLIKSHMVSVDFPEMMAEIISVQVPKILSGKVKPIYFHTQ

As to `O=C(O)c1cc2ccccc2cc1O`, the outcome in assay [1] and in assay [7] was inactive. For the same compound, the Potency result in [2], in [3], in assay [4], in [5], in [8] and in [9] was “inactive” throughout. Besides, the Potency in assay [6] was 27.1 µM (active) and 24.3 µM (active).

In the case of `CC(C)CC(C)O` (stereo not drawn), the call in assay [1] and in [7] was inactive. The Potency entry in assay [2], in assay [3], in assay [5], in assay [6], in assay [8] and in assay [9] was “inactive” throughout.

In the case of `CCOC(=O)n1ccn(C)c1=S`, the compound was called inactive in assay [1], in assay [10] and in [7]. Further, the Potency entry in assay [2], in assay [3], in assay [5], in assay [8] and in assay [9] was “inactive” each time.

Take `C=CC(=O)OCCC(=O)O`: the compound was classed as inactive in [1] and in assay [7]. Also, the Potency result in assay [2], in [3], in [5], in assay [6], in assay [8] and in assay [9] was “inactive” in each case.

Regarding `CC(C)OC(=O)COc1ccc(Cl)cc1Cl`, the compound was classed as inactive in assay [1] and in assay [7]. The Potency result in [2], in assay [3], in assay [5], in assay [6], in [8] and in [9] was “inactive” each time.

`CC(=O)Oc1ccc(C)cc1`: the outcome in assay [1], in assay [10] and in assay [7] was inactive. Also, the Potency entry in assay [2], in assay [3], in assay [4], in assay [5], in [6] and in [8] was “inactive” each time. Besides, the Potency result in assay [9] was “inactive”.

Regarding `CCCCCCCCCCO`, the result in assay [1] and in assay [7] was inactive. Also, the Potency result in [2], in assay [3], in [5], in [8] and in assay [9] was “inactive” in each case.

With `CSc1ccc(Cl)cc1`, the compound was classed as inactive in assay [1] and in [7]. In addition, the Potency result in assay [2], in assay [3], in assay [4], in assay [5], in assay [6] and in [8] was “inactive” in each case. The Potency result in assay [9] is “inactive”.

`CCOCC(=O)O`: the call in assay [1] and in assay [7] was inactive. Besides, the Potency entry in assay [2], in [3], in assay [5], in [8] and in assay [9] was “inactive” each time.

For the compound `COC(=O)c1cccnc1`, the compound was classed as inactive in [1], in assay [10] and in [7]. The Potency entry in assay [2], in assay [3], in assay [4], in [8] and in assay [9] was “inactive” in each case.

With `CC(=O)OCCOC(C)=O`, the call in [1] and in assay [7] was inactive. The Potency entry in [2], in assay [3], in [5], in assay [6], in assay [8] and in assay [9] was “inactive” throughout.

Take `COc1cc(OC)c(C(=O)CCCN2CCCC2)c(OC)c1`: the outcome in [1], in assay [10] and in assay [7] was inactive. In addition, the Potency entry in [2], in assay [3], in assay [4], in [6], in [8] and in [9] was “inactive” each time.

Take `CC(C)(C#N)c1cc(Cn2cncn2)cc(C(C)(C)C#N)c1`: the call in assay [1], in assay [10] and in assay [7] was inactive. The Potency result in [2], in assay [3], in [8] and in assay [9] was “inactive” each time.

Take `C=C(C)[C@H]1CC=C(C)C(=O)C1`: the compound was called inactive in assay [1] and in assay [7]. The Potency result in assay [2], in assay [3], in assay [6], in [8] and in assay [9] was “inactive” in each case.

In the case of `CCCCCCCC=O`, the compound was classed as inactive in assay [1] and in assay [7]. The Potency entry in assay [2], in [3], in assay [6], in [8] and in [9] was “inactive” throughout.

For `COCCCN`, the compound was classed as inactive in assay [1] and in [7]. The Potency entry in [2], in assay [3], in assay [6], in assay [8] and in assay [9] was “inactive” throughout.

For `Cc1ccc(S(=O)(=O)N=C=O)cc1`, the compound was called inactive in assay [1] and in assay [7]. For the same compound, the Potency entry in assay [2], in assay [3] and in [6] was “inactive” each time. Moreover, the Potency in assay [8] was 16.9 µM (active) and inactive; in assay [9] it was 23.9 µM (active) and inactive.

In the case of `CC(=O)CC(C)(C)O`, the call in assay [1] and in [7] was inactive. Further, the Potency result in assay [2], in [4], in [5], in assay [6], in assay [8] and in assay [9] was “inactive” in each case.

As for `NC(=S)NNC(N)=S`, the compound was classed as inactive in assay [1] and in [7]. For the same compound, the Potency result in [2], in assay [3], in [6], in assay [8] and in assay [9] was “inactive” throughout.

`Nc1nc(N)nc(-c2ccccc2)n1`: the result in assay [1] and in assay [7] was inactive. Also, the Potency entry in [2], in assay [3], in [6], in [8] and in assay [9] was “inactive” throughout.

Turning to `CCc1ccccc1CC`, the compound was called inactive in assay [1] and in assay [7]. Also, the Potency result in [2], in [3], in [6], in assay [8] and in assay [9] was “inactive” each time.

`CN1C(=O)CC[C@H]1c1cccnc1`: the compound was classed as inactive in assay [1], in assay [10] and in assay [7]. For the same compound, the Potency result in [2], in [3], in [8] and in assay [9] was “inactive” in each case.

Take `CCCCCCC=O`: the compound was called inactive in assay [1] and in assay [7]. Moreover, the Potency result in assay [2], in [3], in assay [6], in assay [8] and in assay [9] was “inactive” each time.

Turning to `CCNc1cccc(C)c1`, the call in assay [1] and in [7] was inactive. Further, the Potency result in assay [2], in [3], in assay [6], in assay [8] and in assay [9] was “inactive” each time.

For `COc1ccc(CCC(C)=O)cc1`, the compound was classed as inactive in assay [1] and in assay [7]. Also, the Potency result in assay [2], in [3], in assay [6], in assay [8] and in assay [9] was “inactive” in each case.

For the compound `NCCNCCN`, the compound was called inactive in assay [1], in assay [10] and in [7]. Further, the Potency entry in [2], in assay [3], in assay [8] and in assay [9] was “inactive” throughout.

For the origin of these results see PubChem BioAssay (Tox21).
